Source: PubChem BioAssay (EPA / NIEHS)
Some compounds were tested as several samples or in several runs, with calls that do not always agree. The source made the active and inactive calls. Rule for the calls: active = hit-call score of the fitted dose curve at least 0.9, where 1 is the maximum; inactive = score below 0.9.

Test: APR_HepG2_p53Act_24hr: Apredica 24-hour HepG2 Assay for p53 Activation (AID 2282913)
Details: high-content imaging, actives raise or lower the signal
Experimental: APR_HepG2_24hr is a cell-based, multiplexed-readout assay that uses HepG2, a human liver cell line, with measurements taken at 24 hours after chemical dosing in a 384-well plate.APR_HepG2_p53Act_24hr is one of 10 assay component(s) measured or calculated from the APR_HepG2_24hr assay. It is designed to make measurements of dna content, a form of viability reporter, as detected with fluorescence intensity signals by HCS Fluorescent Imaging technology.Data from the assay component APR_HepG2_p53Act_24hr was analyzed into 1 assay endpoint. This assay endpoint, APR_HepG2_p53Act_24hr, was analyzed with bidirectional fitting relative to DMSO as the negative control and baseline of activity. Using a type of viability reporter, measures of protein for gain or loss-of-signal activity can be used to understand the signaling at the pathway-level as they relate to the gene TP53. Furthermore, this assay endpoint can be referred to as a primary readout, because this assay has produced multiple assay endpoints where this one serves a signaling function. To generalize the intended target to other relatable targets, this assay endpoint is annotated to the dna binding intended target family, where the subfamily is tumor suppressor.
Cells were treated with dimethyl sulfoxide (DMSO) as a solvent control at a final concentration of 0.5% v/v or with compounds in DMSO with a resulting final DMSO concentration of 0.5% v/v. Compound treatment was done at concentrations of 0.39, 0.78, 1.56, 3.12, 6.24, 12.5, 25, 50, 100, and 200 uM in duplicate on each plate. Cells were treated with compounds for 1, 24, or 72 hr. Carbonyl […] m-chloro-phenylhydrazone (CCCP) and taxol were used as positive controls for mitochondrial function and cytoskeletal stability, respectively; DMSO served as the negative control for this experiment. Cells were fixed by the direct addition of 50 uL formaldehyde in Hank's Balanced Salt Solution (HBSS) to a final concentration of 3.7%. After incubation in the fixation medium for 30 min at room temperature (293-298 K), cells were rinsed twice with HBSS and treated with cell permeabilization buffer (16 uL of 0.5% Triton X-100) for 10 min at room temperature (293-298 K) before labeling. For mitochondrial membrane potential and mitochondrial measurements, pre-fixed cells were incubated with 50 uL of MitoTracker Red CMXRos (Invitrogen) at a concentration of 250 nM for 30 min before fixation. In the remaining cases, post-fixed cells were labeled by incubation with a multiplexed mixture of primary antibodies in HBSS for 60 min at room temperature (293-298 K) to detect immunoreactivity of c-Jun (1:500), phospho-histone H3 (1:100), phospho-histone H2A.x (1:200), p53 (1:400), alpha-tubulin (1:200) and Hoechst 33342 (2 ug/mL). Cells were labeled for multiplexed imaging on two separate plates: a) Hoechst 33342, MitoTracker Red, phospho-histone H3, and alpha-tubulin, and b) Hoechst 33342, phospho-histone H2A.x, and c-Jun. A final rinse with HBSS (50 uL) was performed before analysis. The primary and secondary antibodies for the proteins were phospho-histone H3 (rabbit anti-phospho-histone H3 and FITC-donkey anti-rabbit IgG), phospho-histone H2A.x (mouse anti-phospho-histone H2A.x and FITC-donkey anti-mouse IgG), c-Jun (rabbit anti-phospho-c-Jun and Cy3-donkey anti-rabbit IgG), p53 (sheep anti-p53 and Cy5-donkey anti-sheep IgG), alpha-tubulin (mouse anti-alpha-tubulin and Cy5-donkey anti-mouse IgG). These antibodies are available as the CellCiphr HepG2 assay kit (Millipore).Digital images of each well were captured using a Cellomics ArrayScan VTI (Thermo Scientific Cellomics) (0.8 NA objective, 0.63x optical coupler, and XF-93 filter set) at 20x magnification. The images were acquired using the autofocus feature of the ArrayScan instrument, which entails the following steps. First, the camera focuses on channel 1 (Hoechst 33342), where nuclei are identified. Second, a Z offset of 1 um is used for capturing mitochondria (MitoTracker Red). […]
For `O=C(O)COc1nc(Cl)c(Cl)cc1Cl`, the outcome was “inactive”. For `CCOc1cc(Oc2ccc(C(F)(F)F)cc2Cl)ccc1[N+](=O)[O-]`, the outcome was “inactive”. In the case of `CC1COC(Cn2cncn2)(c2ccc(Oc3ccc(Cl)cc3)cc2Cl)O1` (stereo not given), the outcome is reported as “inactive”. With `Fc1ccc(Oc2ccnc3cc(Cl)cc(Cl)c23)cc1` the outcome was “inactive”. For `CNC(=O)ON=CC(C)(C)SC`, the outcome was “inactive”. For `C#CCOS(=O)OC1CCCCC1Oc1ccc(C(C)(C)C)cc1` (stereo not given), the outcome was “inactive”. For `Cc1c(F)c(F)c(COC(=O)C2C(/C=C(\Cl)C(F)(F)F)C2(C)C)c(F)c1F` (stereo not given), the outcome was “inactive”. In the case of `CN(C)C(=S)SSC(=S)N(C)C`, the outcome is reported as “inactive”. In the case of `COc1nc(C)nc(NC(=O)NS(=O)(=O)c2ccccc2CCC(F)(F)F)n1`, the outcome is reported as “inactive”. For `CC(C)C1(C)N=C(c2nc3ccccc3cc2C(=O)O)NC1=O` (stereo not given), the outcome was “inactive”. In the case of `CC(C)(C)c1ccc(CSc2cnn(C(C)(C)C)c(=O)c2Cl)cc1`, the outcome is reported as “inactive”. With `O=C(O)c1nc(Cl)ccc1Cl` the outcome was “inactive”. For `CCCCOC(=O)c1ccccc1C(=O)OCCCC`, the outcome was “inactive”. In the case of `C=CCC1=C(C)C(OC(=O)C2C(C=C(C)C)C2(C)C)CC1=O` (stereo not given), the AC50 is reported as 42 µM (active) and the outcome is reported as “inactive”. With `O=C(Nc1ccccc1)Nc1ccnc(Cl)c1` the outcome was “inactive”. With `CCCCC(CC)COC(=O)c1ccccc1C(=O)OCC(CC)CCCC` (stereo not given) the outcome was “inactive”. In the case of `COc1ccc(C(c2ccc(OC)cc2)C(Cl)(Cl)Cl)cc1`, the outcome is reported as “inactive”. With `COC(=O)c1ccccc1C(=O)OC` the outcome was “inactive”. For `CON(C)C(=O)Nc1ccc(Cl)c(Cl)c1`, the outcome was “inactive”. For `COc1nc(NC(C)C)nc(NC(C)C)n1`, the outcome was “inactive”. With `CCCC1COC(Cn2cncn2)(c2ccc(Cl)cc2Cl)O1` (stereo not given) the outcome was “inactive”. In the case of `CO/C=C(/C(=O)OC)c1ccccc1Oc1cc(Oc2ccccc2C#N)ncn1`, the AC50 is reported as 110 µM (active) and the outcome is reported as “inactive”. With `C=CCC1=C(C)[C@@H](OC(=O)[C@@H]2[C@@H](C=C(C)C)C2(C)C)CC1=O` the outcome was “inactive”. With `Cc1ccc(-c2c(Cl)nc(C#N)n2S(=O)(=O)N(C)C)cc1` the outcome was “inactive”. In the case of `COC(=O)C=C(C)OP(=O)(OC)OC`, the outcome is reported as “inactive”. In the case of `N#CC(CCc1ccc(Cl)cc1)(Cn1cncn1)c1ccccc1` (stereo not given), the AC50 is reported as 103 µM (active). In the case of `CCc1nn(C)c(C(=O)NCc2ccc(C(C)(C)C)cc2)c1Cl`, the outcome is reported as “inactive”. With `COC(=O)C(C)Oc1ccc(Oc2ccc(Cl)cc2Cl)cc1` (stereo not given) the outcome was “inactive”. For `COc1nc(C)nc(NC(=O)NS(=O)(=O)c2ccccc2Cl)n1`, the outcome was “inactive”. For `COP(=S)(OC)Oc1nc(Cl)c(Cl)cc1Cl`, the outcome was “inactive”. With `CC(Oc1ccc(Cl)cc1Cl)C(=O)O` (stereo not given) the outcome was “inactive”. In the case of `COc1cnc(OC)n2nc(NS(=O)(=O)c3c(OCC(F)F)cccc3C(F)(F)F)nc12`, the outcome is reported as “inactive”. In the case of `COP(N)(=O)SC` (stereo not given), the outcome is reported as “inactive”. With `CCCCNC(=O)OCC#CI` the outcome was “inactive”. In the case of `Cc1cc(Cl)ccc1OCC(=O)O`, the outcome is reported as “inactive”. For `N#Cc1nn(-c2c(Cl)cc(C(F)(F)F)cc2Cl)c(N)c1S(=O)C(F)(F)F` (stereo not given), the outcome was “inactive”. For `CS/C(C)=N/OC(=O)N(C)SN(C)C(=O)O/N=C(\C)SC`, the outcome was “inactive”. With `CCCCNC(=O)n1c(NC(=O)OC)nc2ccccc21` the outcome was “inactive”.
